Data on 39 molecules can be found in PubChem BioAssay (NCI).

The panel holds about 83,000 compounds, 20% with a hit somewhere; the sample as a whole holds those more often.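 Step 1: grow cells in 96-well plates. Step 2: add test compound at a single concentration. Step 3: incubate 48 h. Step 4: record percent growth.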 The source made the active and inactive calls. Rule for the calls: active = growth percent below 10; inactive = the rest.

One experiment relates to HOP-62 NSCLC. As to the kind of experiment: NCI-60 one-dose screen, 48 h (100 = growth as untreated, 0 = no growth, -100 = all killed). As to conditions: 10 µM unless noted.
In the case of `Cc1ccc(/C=C/C(=O)c2ccc(F)cc2)s1`, the growth was 103% (inactive).
On the same count and under the same terms, in the case of `O=C1Nc2ccc(Cl)cc2/C1=C/c1cccs1` it was 80.8% (inactive).
The same measure, in the same setting: in the case of `N=C1c2nc3n(c2C(=O)c2nc4n(c21)CCCCC4)CCCCC3` it was 122% (inactive); in that of `O=C(c1ccccc1)c1ccc(Oc2ccc([N+](=O)[O-])cc2[N+](=O)[O-])cc1`, 99.1% (inactive).
On the same count and under the same terms, next, `CC[C@H]1CN2CCc3cc(OC)c(OC)cc3C2C[C@@H]1CC1NCCc2cc(OC)c(OC)cc21` (stereo partly drawn): -29.4% (active).
As to `O=C(/C=C/c1cccc(O)c1)c1cccc(-n2cc(-c3ccccc3)[nH]c2=O)c1`, the growth is 16.9% (inactive).
For the molecule `CCOC(=O)Nc1cc(-c2ccc(C)c(NS(C)(=O)=O)c2)nn2c(C)nnc12`, the growth is 14.1% (inactive).
Turning to `C1CCC(C(CC2CCCCN2)C2CCCCC2)CC1` (stereo not drawn), the growth is -81.6% (active).
Same read-out and setting: next, `C[C@H]1c2cccc(O)c2C(O)=C2C(=O)[C@]3(O)C(O)=C(C(N)=O)C(=O)[C@@H](N(C)C)[C@@H]3[C@@H](O)[C@@H]21`: 51.8% (inactive); `COc1ccc(C(=O)COc2cccc(/C=C3\COc4ccc5ccccc5c4C3=O)c2)cc1`: 96.5% (inactive); `CN1CCC[C@@H]1CCO[C@](C)(c1ccccc1)c1ccc(Cl)cc1`: 75.2% (inactive).
As for `C=CCNC(=O)/C(=C/c1cccc([N+](=O)[O-])c1)NC(=O)c1ccccc1`, the growth is 92.4% (inactive).
Regarding `CCc1ccc(-c2nc(SCC(=O)NC3CCCCC3)n[nH]2)cc1`, the growth is 94.6% (inactive).
The same measure, in the same setting: next, `Cc1cc2ccccn2c1C(=O)c1ccc(C(=O)c2ccccc2)cc1`: 98.4% (inactive); `C[N+]1(C)C2CC[C@@H]1CC(OC(=O)C(O)c1ccccc1)C2` (stereo partly drawn): 117% (inactive); `CC(C)Sc1nc(-c2ccc(Br)cc2)c(C#N)c(N2CCCCC2)n1`: 115% (inactive).
The same measure, in the same setting: in the case of `CCOC(=O)c1sc(NC(=O)COc2cccc(/C=C3\CCc4cc(OC)ccc4C3=O)c2)nc1C` it was 96.5% (inactive).
Turning to `Nc1ccc(Oc2c(F)c(F)c(Oc3ccc(N)cc3)c(F)c2F)cc1`, the growth was 101% (inactive).
On the same count and under the same terms, next, `CC12CCC3C(=CCc4cc(O)ccc43)C1CCC2=O` (stereo not drawn): 99.2% (inactive); `COc1cccc(C2=NN(C(C)=O)C(c3cc(OC)c(OC)c(OC)c3)C2)c1` (stereo not drawn): 31.5% (inactive).
`Cc1ccc(S(=O)(=O)NCCN2c3nc4ccccc4cc3Sc3cc4ccccc4nc32)cc1`: the growth was 55.8% (inactive).
Take `COc1cc(-c2nc3nc4sc(C)c(C)c4c(=O)n3[nH]2)cc(OC)c1OC`: the growth is 74.2% (inactive).
On the same count and under the same terms, next, `O=C(CNc1ccc2c(c1)C(=O)c1ccccc1C2=O)Nc1ccc2c(c1)C(=O)c1ccccc1C2=O`: -86.5% (active).
The same measure, in the same setting: next, `CC(C)=CCNc1ncnc2c1ncn2C1OC(COP(=O)(O)O)C(O)C1O` (stereo not drawn): 46.1% (inactive); `CCCCc1ccc(C(N)=O)nc1`: 99.3% (inactive).
On the same count and under the same terms, in the case of `Oc1ccccc1/C=N/N1CCCCCC1` it was 109% (inactive).
For `CCOc1nc(-c2ccco2)n2nc(-c3ccco3)cc2n1`, the growth is 118% (inactive).
Same read-out and setting: next, `Cc1onc(-c2ccccc2Cl)c1C(=O)N[C@@H]1C(=O)N2[C@@H]1SC(C)(C)[C@@H]2C(=O)O`: 97.1% (inactive); `O=C(Nc1ccccc1)P(=O)(O)c1ccccc1`: 94.3% (inactive).
On the same count and under the same terms, next, `CC(C)CC1NC(=O)C(CCCN)NC(=O)C(C(C)C)NC(=O)C2CCCN2C(=O)C(Cc2ccccc2)NC(=O)C(CC(C)C)NC(=O)C(CCCN)NC(=O)C(C(C)C)NC(=O)C2CCCN2C(=O)C(Cc2ccccc2)NC1=O` (stereo not drawn): -86.5% (active); `Cc1nn(-c2nc3ccccc3s2)c(C)c1Oc1ccccc1O`: 53.3% (inactive); `O=C(/C=C/c1ccc([N+](=O)[O-])cc1)c1ccc2c3c(cccc13)CC2`: 53.9% (inactive).
`O=C(N/N=C/c1cccc([N+](=O)[O-])c1)c1ccc(Br)o1`: the growth was 106% (inactive).
Still for that read-out and setting: next, `CCN(Cc1cccc(S(=O)(=O)[O-])c1)c1ccc(C(=C2C=CC(=[N+](CC)Cc3cccc(S(=O)(=O)O)c3)C=C2)c2ccccc2S(=O)(=O)O)cc1`: 99.3% (inactive); `c1ccc2nc(N/N=C3\CCCCC3C3CCCCC3)ccc2c1` (stereo not drawn): 8.28% (active).
On the same count and under the same terms, next, `COc1ccc2nc(N/N=C(\C)c3ccccn3)cc(C)c2c1`: 2.82% (active).
The same measure, in the same setting: next, `O=C(c1ccc(Cl)cc1)c1ccc(Cl)cc1`: 98.8% (inactive); `C[C@]12CC[C@H](O)CC1=CC[C@@H]1[C@@H]2CC[C@]2(C)C(c3cccnc3)=CC[C@@H]12`: 81.1% (inactive); `Cc1cc(C)c(C(=O)c2cccs2)c(C)c1`: 95.2% (inactive).

Another experiment concerns NCI-H460 lung. The experiment is described as above. As to conditions: 10 µM unless noted.
Turning to `Cc1ccc(/C=C/C(=O)c2ccc(F)cc2)s1`, the growth was 80.6% (inactive).
Same read-out and setting: in the case of `O=C1Nc2ccc(Cl)cc2/C1=C/c1cccs1` it was 93.4% (inactive).
Same read-out and setting: in the case of `N=C1c2nc3n(c2C(=O)c2nc4n(c21)CCCCC4)CCCCC3` it was 92.6% (inactive); in that of `O=C(c1ccccc1)c1ccc(Oc2ccc([N+](=O)[O-])cc2[N+](=O)[O-])cc1`, 103% (inactive); in that of `CC[C@H]1CN2CCc3cc(OC)c(OC)cc3C2C[C@@H]1CC1NCCc2cc(OC)c(OC)cc21` (stereo partly drawn), -25.6% (active).
The same measure, in the same setting: next, `O=C(/C=C/c1cccc(O)c1)c1cccc(-n2cc(-c3ccccc3)[nH]c2=O)c1`: 34.8% (inactive).
For the molecule `CCOC(=O)Nc1cc(-c2ccc(C)c(NS(C)(=O)=O)c2)nn2c(C)nnc12`, the growth is 28.5% (inactive).
On the same count and under the same terms, in the case of `C1CCC(C(CC2CCCCN2)C2CCCCC2)CC1` (stereo not drawn) it was -84.3% (active).
The same measure, in the same setting: next, `C[C@H]1c2cccc(O)c2C(O)=C2C(=O)[C@]3(O)C(O)=C(C(N)=O)C(=O)[C@@H](N(C)C)[C@@H]3[C@@H](O)[C@@H]21`: 35.9% (inactive); `COc1ccc(C(=O)COc2cccc(/C=C3\COc4ccc5ccccc5c4C3=O)c2)cc1`: 62% (inactive); `CN1CCC[C@@H]1CCO[C@](C)(c1ccccc1)c1ccc(Cl)cc1`: 91.3% (inactive).
Still for that read-out and setting: next, `C=CCNC(=O)/C(=C/c1cccc([N+](=O)[O-])c1)NC(=O)c1ccccc1`: 111% (inactive); `CCc1ccc(-c2nc(SCC(=O)NC3CCCCC3)n[nH]2)cc1`: 90.8% (inactive); `Cc1cc2ccccn2c1C(=O)c1ccc(C(=O)c2ccccc2)cc1`: 97.3% (inactive).
As to `C[N+]1(C)C2CC[C@@H]1CC(OC(=O)C(O)c1ccccc1)C2` (stereo partly drawn), the growth is 119% (inactive).
As to `CC(C)Sc1nc(-c2ccc(Br)cc2)c(C#N)c(N2CCCCC2)n1`, the growth was 104% (inactive).
Still for that read-out and setting: in the case of `CCOC(=O)c1sc(NC(=O)COc2cccc(/C=C3\CCc4cc(OC)ccc4C3=O)c2)nc1C` it was 80.8% (inactive); in that of `Nc1ccc(Oc2c(F)c(F)c(Oc3ccc(N)cc3)c(F)c2F)cc1`, 112% (inactive).
Turning to `CC12CCC3C(=CCc4cc(O)ccc43)C1CCC2=O` (stereo not drawn), the growth is 108% (inactive).
As to `COc1cccc(C2=NN(C(C)=O)C(c3cc(OC)c(OC)c(OC)c3)C2)c1` (stereo not drawn), the growth was -0.923% (active).
Same read-out and setting: next, `Cc1ccc(S(=O)(=O)NCCN2c3nc4ccccc4cc3Sc3cc4ccccc4nc32)cc1`: 70.8% (inactive); `COc1cc(-c2nc3nc4sc(C)c(C)c4c(=O)n3[nH]2)cc(OC)c1OC`: 92.9% (inactive).
On the same count and under the same terms, in the case of `O=C(CNc1ccc2c(c1)C(=O)c1ccccc1C2=O)Nc1ccc2c(c1)C(=O)c1ccccc1C2=O` it was -71.6% (active); in that of `CC(C)=CCNc1ncnc2c1ncn2C1OC(COP(=O)(O)O)C(O)C1O` (stereo not drawn), 80.3% (inactive).
On to `CCCCc1ccc(C(N)=O)nc1`, for which the growth is 108% (inactive).
Same read-out and setting: next, `Oc1ccccc1/C=N/N1CCCCCC1`: 127% (inactive).
On the same count and under the same terms, in the case of `CCOc1nc(-c2ccco2)n2nc(-c3ccco3)cc2n1` it was 102% (inactive); in that of `Cc1onc(-c2ccccc2Cl)c1C(=O)N[C@@H]1C(=O)N2[C@@H]1SC(C)(C)[C@@H]2C(=O)O`, 112% (inactive); in that of `O=C(Nc1ccccc1)P(=O)(O)c1ccccc1`, 105% (inactive).
Same read-out and setting: next, `CC(C)CC1NC(=O)C(CCCN)NC(=O)C(C(C)C)NC(=O)C2CCCN2C(=O)C(Cc2ccccc2)NC(=O)C(CC(C)C)NC(=O)C(CCCN)NC(=O)C(C(C)C)NC(=O)C2CCCN2C(=O)C(Cc2ccccc2)NC1=O` (stereo not drawn): -73.2% (active); `Cc1nn(-c2nc3ccccc3s2)c(C)c1Oc1ccccc1O`: 24.6% (inactive).
In the case of `O=C(/C=C/c1ccc([N+](=O)[O-])cc1)c1ccc2c3c(cccc13)CC2`, the growth was 38.4% (inactive).
On the same count and under the same terms, next, `O=C(N/N=C/c1cccc([N+](=O)[O-])c1)c1ccc(Br)o1`: 114% (inactive); `CCN(Cc1cccc(S(=O)(=O)[O-])c1)c1ccc(C(=C2C=CC(=[N+](CC)Cc3cccc(S(=O)(=O)O)c3)C=C2)c2ccccc2S(=O)(=O)O)cc1`: 107% (inactive).
Still for that read-out and setting: in the case of `c1ccc2nc(N/N=C3\CCCCC3C3CCCCC3)ccc2c1` (stereo not drawn) it was 39.7% (inactive).
Same read-out and setting: in the case of `COc1ccc2nc(N/N=C(\C)c3ccccn3)cc(C)c2c1` it was -68% (active); in that of `O=C(c1ccc(Cl)cc1)c1ccc(Cl)cc1`, 107% (inactive).
For the molecule `C[C@]12CC[C@H](O)CC1=CC[C@@H]1[C@@H]2CC[C@]2(C)C(c3cccnc3)=CC[C@@H]12`, the growth was 66.5% (inactive).
Regarding `Cc1cc(C)c(C(=O)c2cccs2)c(C)c1`, the growth was 109% (inactive).
